Results: PubChem BioAssay AID916 (National Center for Advancing Translational Sciences (NCATS), 2007)
Records with an inconclusive call do not appear. The source made the active and inactive calls. Calls follow the shape of the dose curve; as a rule, active = well fitted activation curve with a large enough effect in the signal ratio, with a control signal flat (not every such curve was filed as active); inconclusive = small, poorly fitted or top-dose-only effect, or a change in a side signal; inactive = flat fitted curve, though single readings scatter; the % refers to the signal ratio.

Assay: Confirmation Concentration-Response Assay for Cell signaling CRE-BLA (Fsk stim)
Settings: CHO CRE-bla reporter (cAMP response element driving beta-lactamase), NKH477 EC10 stim, FRET ratio; series mostly up to 38.3 µM
Excerpt: NIH Molecular Libraries Screening Centers Network [MLSCN] NIH Chemical Genomics Center [NCGC] MLSCN Grant: 1X01MH079867-01 Assay Provider: Marshall W. Nirenberg, U.S. National Heart, Lung and Blood Institute CRE beta-lactamase Assay Overview Memories persist for different lengths of time, from seconds or minutes to a lifetime. There are two kinds of memory: short-term memory (STM) and long-term memory (LTM). STM lasts for minutes to hours, which maybe mediated by modifications of molecules involved in synaptic functions. LTM lasts for days or longer, and may be due to the formation of new synapses or restructuring of existing synapses. LTM, but not STM, requires gene transcription and synthesis of proteins. CREB (cyclic-AMP Responsive Element Binding Protein) is one of the candidates plays an important role for enhancement of some types of LTM. CREB, a family of transcription factors, regulates the transcription of genes containing cAMP Responsive Elements (CRE). CRE is a nucleotide sequence often found in the promoter regions of genes that are binding sites for CREB. Using a beta-lactamase reporter-gene under control of cAMP responsive element, a cell-based assay [CellSensor(TM) CRE-bla CHO developed by Invitrogen Corp.] was used to measure forskolin-induced signaling. The selected compounds were measured for their ability to modulate positively the action of EC10 NKH 477, a water soluble forskolin, on reporter gene activity. Compounds were screened in a titration series in 1536-well format. Positive modulators were identified based on the AC50 values derived from the screening data.
NCGC Assay Protocol Summary 2000 cells/5uL in Opti-MEM medium containing 0.5% dialyzed FBS, 0.1 mM NEAA, 1 mM sodium pyruvate and 10 mM HEPES was dispensed into 1536-well plates and cells were cultured at 37 degrees Celsius overnight. Next day 23 nL of compounds or DMSO were delivered to each well using a pin tool, and 1uL of EC10 level of NKH 477, or EC100 level of IBMX, a PDE inhibitor, in the present of NKH 477, or assay medium was added. And then the plates were incubated at 37 degrees Celsius for 3 hours. 1 uL of CCF4-dye mixture was added to each well. After incubated at room temperature for 2 hours the plates were measured on an EnVision plate reader at Excitation 405nm, Emission1=460nm and Emission 2=530nm. The %Activity was determined from the ratio of 460nm/530nm. Keywords: NIH Roadmap, MLSCN, MLSMR, qHTS, NCGC, CRE, beta-lactamase reporter-gene assay.

Potency, active:
CCOC(=O)C1=C(CN2CCC(C)CC2)NC(=O)NC1c1ccc(Cl)cc1 (stereo not given) 12.6 µM, CC[C@]1(O)C[C@@H]2CN(CCc3c([nH]c4ccccc34)[C@](C(=O)OC)(c3cc4c(cc3OC)N(C)[C@H]3[C@](O)(C(=O)OC)[C@@H](C(=O)OC)[C@@]5(CC)C=CCN6CC[C@@]43[C@@H]65)C2)C1 0.0631 µM, Cn1c(C(=O)NCCCN2CCCC2=O)cc2c(=O)n(C)c3ccccc3c21 25.1 µM, Cc1sc2nc(SCc3nc4ccccc4[nH]3)n(Cc3ccco3)c(=O)c2c1C 1.26 µM, O=c1[nH]c(SCc2ccccc2Cl)nc2c1cnn2-c1ccccc1 3.98 µM
